Only a selection was taken, and hits are over-represented in it overall.
nsP2pro primary: CHIKV nsP2 protease inhibition, primary qHTS; Potency, µM (highest dose often 24.9 µM), without a hit: at the highest dose activity change, negative = inhibition, hits mostly inhibitors; 1.1% of 31,000 active; FRET peptide cleavage, nsP2pro, fluorescence 1 h; Q8JUX6; note: nearly all actives have a fitted effect of over 60% in size
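Recombinant nsP2pro (150 nM) was preincubated with compound 15 min at room temperature in 10 mM Tris-HCl pH 8.0, 0.01% Tween 20. Peptide 2 FRET substrate (2.5 uM) was then added and fluorescence read after 1 h. Seven-point series, up to 25 uM.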
CHIKV nsP2 cell: cell-based CHIKV nsP2 protease inhibition, secondary. 10% of 450 active. Potency, µM (top dose mostly 51.1 µM), for the others: at the highest dose activity change, negative = inhibition, most hits filed as inhibitors. shares compounds with nsP2pro primary. cell-based CHIKV nsP2 protease reporter assay. AID 1964100; note: nearly all actives have a fitted effect of over 70% in size
NSP2 full ctr: full-length CHIKV NSP2 protease inhibition, selectivity. shares compounds with nsP2pro primary. Full-length CHIKV NSP2 protease enzymatic counterscreen. Potency, µM (series often up to 50.7 µM), inactives show at the top dose activity change, negative = inhibition, hits mostly inhibitors. 39% of 410 active. AID 1964101; note: nearly all actives have a fitted effect of over 65% in size
Furin counter: human furin inhibition, counterscreen for nsP2pro inhibitors. shares compounds with nsP2pro primary. Recombinant human furin enzymatic counterscreen, fluorogenic substrate. Potency, µM (doses to about 50.6 µM), for inactives: at the highest dose activity change, negative = inhibition, usual class: inhibitors. 6% of 410 active
Target sequence (P09958 whole entry, looked up): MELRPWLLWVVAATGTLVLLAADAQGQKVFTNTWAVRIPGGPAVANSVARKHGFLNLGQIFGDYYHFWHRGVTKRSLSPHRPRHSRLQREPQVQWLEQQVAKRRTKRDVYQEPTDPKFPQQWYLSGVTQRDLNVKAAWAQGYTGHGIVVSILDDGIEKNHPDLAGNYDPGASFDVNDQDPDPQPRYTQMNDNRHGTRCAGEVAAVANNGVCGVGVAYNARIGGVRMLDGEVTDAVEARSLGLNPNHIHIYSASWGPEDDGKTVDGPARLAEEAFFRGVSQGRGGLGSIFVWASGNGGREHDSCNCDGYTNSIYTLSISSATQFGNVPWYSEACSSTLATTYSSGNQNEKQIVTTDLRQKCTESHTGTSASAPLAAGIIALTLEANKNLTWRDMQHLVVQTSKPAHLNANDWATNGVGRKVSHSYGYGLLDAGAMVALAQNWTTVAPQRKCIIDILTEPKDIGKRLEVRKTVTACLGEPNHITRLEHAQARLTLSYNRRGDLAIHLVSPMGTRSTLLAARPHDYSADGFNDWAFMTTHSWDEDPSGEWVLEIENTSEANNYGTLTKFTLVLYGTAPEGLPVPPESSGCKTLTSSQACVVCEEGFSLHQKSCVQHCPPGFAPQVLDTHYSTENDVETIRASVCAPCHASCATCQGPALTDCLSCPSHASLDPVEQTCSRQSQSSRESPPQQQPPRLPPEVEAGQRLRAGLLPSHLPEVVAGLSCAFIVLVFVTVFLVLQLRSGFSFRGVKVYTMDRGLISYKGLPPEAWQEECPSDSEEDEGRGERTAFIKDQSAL
nsP2 NS23 pep: blocks CHIKV nsP2 protease cleavage of endogenous NS2/3 peptide. shares compounds with nsP2pro primary. Purified CHIKV nsP2 protease, endogenous NS2/3 peptide cleavage. 34% of 410 active. Potency, µM (highest dose often 51 µM), for the others: at the highest dose activity change, negative = inhibition, most hits filed as inhibitors; note: nearly all actives have a fitted effect of over 55% in size
Papain cs: inhibits papain in a CHIKV nsP2 protease selectivity counterscreen; shares compounds with nsP2pro primary; purified papain protease activity, enzymatic inhibition; Potency, µM (series often up to 51 µM), without a hit: at the highest dose activity change, negative = inhibition, actives largely listed as inhibitors; 5% of 410 active
nsP2pro conf qHTS: confirmation of CHIKV nsP2 protease inhibitors. shares compounds with nsP2pro primary. CHIKV nsP2 protease enzymatic activity, qHTS. Potency, µM (top dose mostly 25.5 µM), for the others: at the top dose activity change, negative = inhibition, hits mostly inhibitors. 43% of 410 active; note: nearly all actives have a fitted effect of over 75% in size
HCV NS3 4A cs: selectivity counter-screen for CHIKV nsP2 protease inhibitors: HCV NS3/4A; Potency, µM (highest dose often 50.9 µM), actives largely listed as inhibitors; HCV NS3/4A protease biochemical counterscreen; 20% of 410 active; shares compounds with nsP2pro primary; note: nearly all actives have a fitted effect of over 55% in size
* marks the source's active call; other numbers are inactive results; i = inactive; ? = inconclusive; . = not tested or not shown; ! = not confirmed by another sample; [ ] = another dose, or the depositor's remark. Calls come from the whole dose curve. % is set by controls: 0 for no effect and ±100 for the full control effect; potency is the fitted concentration of half-maximal effect.

SMILES	nsP2pro primary	CHIKV nsP2 cell	NSP2 full ctr	Furin counter	nsP2 NS23 pep	Papain cs	nsP2pro conf qHTS	HCV NS3 4A cs
Cc1cc(C=CC#N)cc(C)c1Nc1nc(Nc2ccc3scnc3c2)c2[nH]cnc2n1	-21.2%	.	.	.	.	.	.	.
COc1ccc(-c2csc(NC(=O)c3ccncc3NS(=O)(=O)c3ccc(C)cc3)n2)cc1	i	.	.	.	.	.	.	.
C=C1[C@@H]2CC[C@@]3(C)[C@H](c4ccoc4)OC(=O)C[C@]13O[C@H]1CC(=O)C(C)(C)[C@H](C(OC(C)=O)C(=O)OC)[C@]12C (stereo partly drawn)	-17.7%[10 µM]	.	.	.	.	.	.	.
Cc1cccc(C(=O)N2C[C@H]3OC(=O)N(CCCN4CCOCC4)[C@H]3C2)c1	2.3%	.	.	.	.	.	.	.
CC(NC(CCc1ccccc1)C(=O)O)C(=O)N1C(=O)N(C)CC1C(=O)O (stereo not drawn)	?	2.7%	14.6µM*	50.7%	-24.6%	-16.3%	?	i
COc1ccc2nc(-c3ccccc3OCc3ccccc3)sc2c1	-0.1%	.	.	.	.	.	.	.
CCN(Cc1sccc1C)c1ncnc2ccc(-c3ccc4c(c3)OCO4)cc12	i	.	.	.	.	.	.	.
CCN1CCN(c2ncc3c(n2)CCN(Cc2cc(F)cc(F)c2)C3)CC1	-6.8%	.	.	.	.	.	.	.
COc1ccc(NC(=O)N[C@H]2CO[C@H]3[C@@H]2OC[C@@H]3n2nnnc2-c2ccccc2)cc1	-3.8%[39.2 µM]	.	.	.	.	.	.	.
Cc1cc(C)nc(NC(=S)N2CCN(c3cc(Cl)cc(Cl)c3)CC2)c1	i	.	.	.	.	.	.	.
O=C(NCC(F)(F)F)c1cc(C2CCN(C(=O)c3cc(-c4ccco4)[nH]n3)CC2)[nH]n1	1.12µM*	-12.1%	.	.	.	.	.	.
O=C(Nc1nc(-c2ccccc2)cs1)c1ccncc1NS(=O)(=O)c1ccccc1Cl	i	.	.	.	.	.	.	.
Cc1cnc(CCN)n1Cc1ccccc1	i	.	.	.	.	.	.	.
CCOC(=O)c1cnn(-c2ccc(NC(=O)C(Cl)=C(Cl)Cl)cc2)c1C(F)(F)F	-0.9%	.	.	.	.	.	.	.
O=C1CCCC2=C1C(c1[nH]ncc1Cl)NC(=NCc1ccccc1)N2 (stereo not drawn)	-0.4%	.	.	.	.	.	.	.
CCCCS(=O)(=O)c1oc(-c2cccs2)nc1S(=O)(=O)c1ccc(F)cc1	?	3.66µM*	5.8µM*	2.9%	8.19µM*	-9.0%	5.04µM*	i
O=[N+]([O-])c1ccc(-[n+]2nc(-c3ccccc3)nn2-c2ccc(I)cc2)cc1	-1.1%	.	.	.	.	.	.	.
Cc1cccc(C(=O)Nc2cc3c(cc2N2CCCCC2)n(C)c(=O)n3C)c1	-9.0%	.	.	.	.	.	.	.
Cc1nc(C2CCCN2Cc2ccc(-c3ccn[nH]3)o2)cs1 (stereo not drawn)	8.91µM*	13.7%	?	-3.0%	?	-5.6%	?	?
N#Cc1ccc(N2N=C3c4ccc(C(=O)O)cc4CC[C@@H]3[C@@H]2C2CCCC2)cc1Cl	78.3%	.	.	.	.	.	.	.
Cc1c(C(=O)NCc2cccc(F)c2)oc2c1-c1[nH]ncc1CC2	-31.7%	.	.	.	.	.	.	.
O=C1c2ccccc2C(=O)N1c1cccnc1	i	.	.	.	.	.	.	.
COCC1CN(Cc2sccc2C)CC12CCNCC2 (stereo not drawn)	7.8%	.	.	.	.	.	.	.
Cc1ccc(S(=O)(=O)N(C)c2ccccc2C(=O)Nc2nc(-c3ccccc3)cs2)cc1	-12.8%	.	.	.	.	.	.	.
N#Cc1ccc(-c2ccc(CNc3ccc(N4CCC(C#N)CC4)cc3)o2)cc1	10µM*	?	?	-8.7%	?	-16.3%	?	2.59µM*
SMILES	nsP2pro primary	CHIKV nsP2 cell	NSP2 full ctr	Furin counter	nsP2 NS23 pep	Papain cs	nsP2pro conf qHTS	HCV NS3 4A cs
O=C(Nc1cnc(N2CCC(N3CCCCC3)CC2)c(C(=O)O)c1)c1ccc(Br)cc1	3.98µM*	-1.9%	4.11µM*	?	16.3µM*	-7.0%	7.98µM*	4.11µM*
CC(=O)O[C@@H]1C[C@H](O)[C@@]23CO[C@H](O)[C@]1(C)C2C[C@@H](O)[C@]1(C)C3C(=O)[C@H](OC(C)=O)[C@@]2(C)[C@H](c3ccoc3)C[C@H]3O[C@]321 (stereo partly drawn)	-2.2%[10 µM]	.	.	.	.	.	.	.
O=C(Nc1nc(-c2ccccc2)cs1)c1ccncc1NS(=O)(=O)c1cccs1	1.2%	.	.	.	.	.	.	.
COc1ccc2cc(CNc3ccccc3)c(=O)n(CC(=O)Nc3ccc(C(C)=O)cc3)c2c1	-9.8%	.	.	.	.	.	.	.
COc1ccc(-c2nc(S(=O)(=O)c3ccc(C)cc3)c(NCc3ccccc3)o2)cc1	4.47µM*	?	?	-4.0%	?	13µM*	7.98µM*	i
C=CC(C)(O)C(O)CC1C(C)(O)C(O)C(O)C2C(C)(C)CCCC21C (stereo not drawn)	-10.3%	.	.	.	.	.	.	.
O=C(CCN1CCN(C(=O)OCc2cc(Cl)cc(Cl)c2)CC1)c1ccc2[nH]c(=O)oc2c1	0.988µM*!	-2.4%	16.3µM*	-3.3%	?	-20.9%	6.34µM*	i
CN1CCCCCC(O)c2cc(C(=O)N3CCN(c4ccc(F)cc4)CC3)ccc21 (stereo not drawn)	-15.7%	.	.	.	.	.	.	.
COc1ccc(CCNC(=O)CCn2c(=O)c3ccccc3n(CC(=O)Nc3cc(Cl)ccc3C)c2=O)cc1OC	-11.0%	.	.	.	.	.	.	.
Cc1nn(-c2ccc(C(C)C)cc2)c(C)c1[C@@H]1C=C[C@@H](NC(=O)NC(C)C)C1	7.6%[39.2 µM]	.	.	.	.	.	.	.
Cc1ccc(NC(=O)CSc2nc(-c3cccs3)nc3cc(=O)[nH]n23)cc1C	-6.9%	.	.	.	.	.	.	.
CS(=O)(=O)c1ccc(CC(=O)N[C@H](c2ccccn2)C2CC(O)C2)cc1 (stereo partly drawn)	i	.	.	.	.	.	.	.
CNC(=O)Nc1ccc(OC)c(NC(=O)NC(=O)c2cc(F)c(F)cc2Cl)c1	11.3%	.	.	.	.	.	.	.
O=c1cc(-c2ccncc2)oc2c(-c3ccc(CO)cc3)nccc12	-6.7%[39.2 µM]	.	.	.	.	.	.	.
O=C(CN1CCOCC1)N1CCC(c2cc(N3CCCC3)ncn2)CC1	3.7%	.	.	.	.	.	.	.
COc1ccc(NC(=O)/C=C\C(=O)N(c2ccc(C(C)C)cc2)C(C(=O)NCc2ccco2)c2ccc(F)cc2)cc1 (stereo not drawn)	-19.2%	.	.	.	.	.	.	.
COc1cc2nc(N3CCCC3)nc(NCCCCCN3CCCC3)c2cc1OC	80.8%	.	.	.	.	.	.	.
Cc1nc(N(C)C(=O)Cc2ccc(-c3ccccn3)cc2)sc1S(N)(=O)=O	-4.4%	.	.	.	.	.	.	.
COc1ccccc1C(c1c(O)cc(C)n(Cc2ccco2)c1=O)N1CCCCC1 (stereo not drawn)	-21.1%	.	.	.	.	.	.	.
COC(=O)c1cccc(CNCC2=CC(C)(C)COc3ccc(OC)cc32)c1	i	.	.	.	.	.	.	.
Cc1ccsc1CN(C)c1ncnc2ccc(-c3ccoc3)cc12	-22.1%	.	.	.	.	.	.	.
O=C(Nc1ccc(N2CCN(c3ccc(F)cc3)CC2)c(C(=O)O)c1)c1ccccc1F	?	13.1%	4.11µM*	?	13µM*	-5.5%	7.11µM*	1.3µM*
CC[C@@H](CO)NC(=O)[C@@H]1C=C2c3cccc4[nH]cc(c34)C[C@H]2N(C)C1	-6.3%	.	.	.	.	.	.	.

High-throughput results (PubChem)
